For 105 molecules, INHIBITION results are on record in ChEMBL document CHEMBL4513216, “Probing the Open Global Health Chemical Diversity Library for Multistage-Active Starting Points for Next-Generation Antimalarials” (ACS Infect Dis, 2020).

The campaign covered roughly 68,000 compounds. About 2,700 (4%) showed an effect of 50% or more. The sample as a whole holds a higher share of strong results than the screen did.

This assay concerns Plasmodium berghei. As to the kind of experiment: Screen against P. berghei liver stage (PbLuc), transformed with Luciferase, at 2uM. Type of assay: functional, HepG2. The note with it: tested at 2 uM.
Consider `COCCN1C(=O)CCC12CCCN(Cc1ccccc1F)C2` (stereo not given), for which the INHIBITION is recorded as 7.88%. As for `COCc1nnc(C(=O)N2CCCC(O)C2)o1` (stereo not given), the INHIBITION turned out to be 30.88%. The same measure for `O=C(NCC1CC1)C1CN(C(=O)c2cccs2)CC12CCOCC2` (stereo not given): -4.92%. The result for `CCSCc1ccnc(NC(=O)C2CCOC2)c1` (stereo not given) reads 51.27%; that for `COc1cc(CCC(=O)N2CCC(c3cnccn3)CC2)on1`, -56.97%; that for `CNc1ccccc1C(=O)N(C)CCc1ccccc1`, -88.87%. In the case of `Cc1ccc(C(=O)NCCNC(=O)c2cncnc2C(C)C)cc1F`, the INHIBITION amounted to 57.34%. The result for `CCc1cnc(CN(C)C2CCN(CCS(C)(=O)=O)C2)o1` (stereo not given) reads -29.5%; that for `Cc1nsc(N2CCCN(C(=O)c3ccc4[nH]ccc4c3)CC2)n1`, 24.36%.

In the case of `CC1(C)CNC(=O)c2nc(C3CCCN(C(=O)C4CC4)C3)[nH]c2C1` (stereo not given), the INHIBITION worked out at 73.68%. The same measure for `Cc1ccc(CN2CCOC3(CCN(C(=O)N4CCCC4)CC3)C2)cc1`: 33.35%; for `O=C(NCCCOc1cccnc1)c1cn(CCc2ccccc2)nn1`: 41.14%; for `O=C1CCCc2cc(-c3csc(CCN4CCOC4=O)n3)ccc2N1`: 33.01%. The result for `NC(=O)C1(CCCc2ccccn2)CCCN(CCO)C1` (stereo not given) reads -17.3%; that for `CC(C)(C)c1n[nH]cc1CNC1CCC(O)CC1` (stereo not given), -57.67%; that for `O=C(C1=CCCC1)N1C[C@H](OCc2cccnc2)[C@H]2OCCC[C@H]21`, 31.46%. Consider `CNS(=O)(=O)c1cc(C(=O)N(C)Cc2sccc2C)c(C)o1`, for which the INHIBITION is on record as 10.48%.

Consider `Cc1ccc2nc(CN3CCN(C4CCCCC4)C(=O)C3)cc(O)c2c1`, for which the INHIBITION is reported as -17.17%. The same measure for `CC(=O)N1CCCC1C(=O)NCCOc1cccc(F)c1` (stereo not given): 16.25%; for `Cc1ccc2c(c1)C1(CCN(C(N)=O)CC1)CN2CC1CC1`: 52.12%; for `Cc1noc(CN(C)c2nc(-c3ccco3)nc3c2CCN(C)CC3)n1`: 18.14%. The result for `Cc1nc(C2CCCN(C(=O)c3cc(Cl)c4c(c3)OCO4)C2)no1` (stereo not given) reads 50.05%; that for `Nc1cc(N2CCCC2c2cnccn2)ncn1` (stereo not given), 30.38%. The result for `O=C(O)c1ccccc1-n1cnc(CN2CCc3ccccc32)c1` reads -26.26%; that for `CCC(CC)N(Cc1ccc2c(c1)OCO2)C(=O)c1ccc(=O)n(C)c1`, -55.13%; that for `Cc1c(C2CC(=O)Nc3c2cnn3C(C)C)cnn1C` (stereo not given), -0.58%. For `CC(C)=CCN1C[C@@H]2CC[C@H]1CN(C(=O)c1ccc3c(c1)OCO3)C2`, the INHIBITION is listed as 34.98%. The result for `Cc1occc1C(=O)N1CCn2c(COCC3CC3)cnc2C1C` (stereo not given) reads -5.65%. The result for `Cc1noc(CCNS(=O)(=O)N2CCCC2c2ccco2)n1` (stereo not given) reads 51.76%; that for `CN(C)CCNC(=O)c1cnc2c(c1)nc(-c1ccccc1Cl)n2C`, -1.73%. The same measure for `CN1CCC(c2nc3ccc(-c4cccc(F)c4)cn3n2)CC1`: 20.41%; for `Cc1cc(C(=O)N(C)CC(F)(F)C(F)(F)F)ccc1-n1cncn1`: 49.78%; for `COc1ccc(-n2ccc(CNCc3cccc(OC)c3)n2)cc1`: 28.75%.

For the molecule `COC(=O)C1CN(CC(=O)Nc2ccccc2Cl)c2ccccc21` (stereo not given), the INHIBITION came to 57.34%. `CCCc1nc(C)cc(N2CCC3(CCC(=O)N(CCCO)C3)CC2)n1`: the INHIBITION is -25.22%. The result for `COc1ncccc1C(=O)N1CCC(Nc2ccc(C)nn2)CC1` reads 62.13%. Take `Cc1cc(CN2C[C@@H]3CN(C(=O)c4cccn4C)CCO[C@@H]3C2)no1`: the INHIBITION came to 9.45%. The result for `c1ccc(CN2CCc3nnc(CN4CCCCC4)n3CC2)nc1` reads 2.71%; that for `COc1ccc(OC)c(CNC(=O)N2CCC(n3cncn3)CC2)c1`, 3.06%. The result for `NC(=O)C(Cc1ccccc1)NS(=O)(=O)Cc1ccccc1F` (stereo not given) reads 53.13%; that for `O=C(Cn1nc(-c2ccc(F)cc2)oc1=O)NCCc1ccccc1`, 20.57%; that for `CC(=O)c1cccc(OCC(=O)NS(=O)(=O)c2ccc(C)s2)c1`, -36.13%. The result for `O=C(c1ncoc1C1CC1)N1CCCN(CCCc2ccccc2)CC1` reads 26.3%.

In the case of `CCS(=O)(=O)N1CCC2(CCN(Cc3ccc(C)o3)C2)C1` (stereo not given), the INHIBITION was 9.53%. Regarding `OCCn1nccc1C1CCN(CCOc2ccccc2F)CC1`, the INHIBITION came to 17.31%. Regarding `CNS(=O)(=O)c1ccc(CNC(=O)Nc2cn[nH]c2)cc1`, the INHIBITION is given as 2.07%. The same measure for `COC(=O)C(NC(=O)COC1CCCCC1)c1ccccc1` (stereo not given): 54.52%; for `Cc1ccc(N2CCO[C@H]3CN(Cc4ccccn4)C[C@H]32)nn1`: 4.99%; for `O=C(CCn1cccn1)NS(=O)(=O)N1CCCc2ccccc21`: -1.45%. The same measure for `CN1CC(=O)N(c2cccc(F)c2)CC12CCN(CCO)C2` (stereo not given): -15.88%; for `Cc1ccc(CN2CCc3c(COCC4CC4)nn(C)c3C2)s1`: 22.12%. The same measure for `CCC(CO)N(Cc1ccco1)C(=O)c1ccccc1NC` (stereo not given): 4.57%. Turning to `Cc1ccsc1CN1CCc2c(nc(N3CCCCC3C)[nH]c2=O)C1` (stereo not given), the INHIBITION was found to be -17.99%. For `Cc1ccc(-c2cn[nH]c2C2CCCN(c3ccnc(C)n3)C2)cc1` (stereo not given), the INHIBITION is -8.3%. On to `O=C(c1cnc(C2CC2)nc1O)N1CCN(Cc2ccccc2F)CC1`, for which the INHIBITION came to 15.34%. The result for `CN1CCCC[C@@H]2[C@H]1[C@@H](c1ccccc1)CCN2C(=O)c1ccccc1` reads -60.34%; that for `Cc1nn(C)c2c(N3CCN(C(=O)C(C)C)CC3)ncnc12`, 31.57%; that for `CN(C)Cc1nnc(C2CCCN(Cc3ccc(Cl)s3)C2)n1C` (stereo not given), 7.64%.

On to `CC(C)Oc1ncccc1CNC(=O)c1ccco1`, for which the INHIBITION turned out to be 26.11%. The same measure for `Nc1cc(CCC2CN(Cc3ccc4cc[nH]c4c3)CCO2)ccn1` (stereo not given): 52.69%; for `O=C(NCCCn1cccn1)N1CCCC1c1ccsc1` (stereo not given): 16.21%. The same measure for `c1cc(-c2noc([C@@H]3CCCN3C3CCC3)n2)cc(N2CCCC2)n1`: 23.81%.

`COCCN1CCCC1c1ccnc(-c2ccccc2)n1` (stereo not given): the INHIBITION came out at 14.3%.

On to `CNC(=O)c1cccc(NCCOc2ccc(CC#N)cc2)c1C`, for which the INHIBITION is given as 34.46%. The same measure for `CCCN1CCC(c2nc3ccc(NCc4cccnc4)cn3n2)CC1`: 1.42%; for `CCc1nnc2n1CCN(c1nc(C)cc(N(C)C)n1)C2`: 62.51%; for `O=C(c1ccco1)N1CCC2(CCCN(c3ncccn3)C2)C1` (stereo not given): -18.02%.

With `Cc1nc2c(cc1C(=O)O)CCN(CC1CC1)CC2`, the INHIBITION is on record as -14.21%. The result for `CC(C)(C)n1ncc2c(=O)[nH]c(N3CCN(CC(F)F)CC3)nc21` reads 66.74%; that for `O=C(NCCNc1ncccn1)N1CCc2ccccc2C1`, -17.17%; that for `CCc1nc(CN2CCCN(C(=O)C3CCC3)CC2)cs1`, 23.86%. As to `COc1ccc(CCN2C(=O)O[C@@H]3CN(C)C[C@@H]32)cc1`, the INHIBITION is given as -7.29%. The same measure for `NC(=O)C1(Cc2ccc(-c3ccccc3)cc2)CCNC1` (stereo not given): 9.18%. The same measure for `CCCC(=O)N1CCC(c2ncc3c(n2)CCNC3)CC1`: 5.15%; for `O=C(C[C@@H]1COC[C@H]2CN(C(=O)c3cccnc3)C[C@@H]12)N1CCOCC1`: 22.89%; for `O=C(NCc1cccnc1)c1cn(CCc2ccccc2)nn1`: 17.19%. Consider `CCOC(=O)c1cnn(-c2cc(Oc3cccc(C)c3)ncn2)c1N`, for which the INHIBITION was -58.53%. The same measure for `CC(C)CN1CCN(C(=O)c2ccn(C)c(=O)c2)CC1`: 1.36%. The result for `CC(C)c1nc(C2CCCN2Cc2ccon2)no1` (stereo not given) reads 56.02%; that for `CSc1ccc(C)c(C(=O)N2CCCC(n3cncn3)C2)c1` (stereo not given), -1.88%. The same measure for `CCOC(=O)CNC(=O)N1CCOC(Cc2ccc(OC)cc2)C1` (stereo not given): 55.66%; for `COC[C@]1(O)CCN(Cc2cnc(N(C)C)nc2)CC1(C)C`: 10.24%. Regarding `CS(=O)(=O)NCCCNC(=O)c1cccnc1O`, the INHIBITION is on record as -55.03%. On to `CNC(=O)c1cc(C)n(-c2cccc(OC)c2)c1C`, for which the INHIBITION is reported as 31.7%. The result for `CCc1nnsc1C(=O)NCCc1nnc2n1CCC2` reads -8.74%; that for `CCCC(C)NC(=O)CCN1C(=O)CCc2cc(F)ccc21` (stereo not given), 6.92%; that for `O=C([C@H]1CC[C@@H]2[C@@H](CCN2Cc2nccs2)O1)N1CCOCC1`, 77.07%. The result for `Cn1ccc(CS(=O)(=O)Cc2ccccc2)cc1=O` reads 36.53%. The result for `CN(C)c1ccc(NC(=O)CN2CCS(=O)(=O)CC2)cn1` reads 71.64%; that for `Cc1ccc(CN2CCc3ncnc(-c4cccnc4)c3CC2)o1`, 18.57%; that for `Cc1ccc2c(c1)Oc1ncccc1C(=O)N2`, 9.43%.

For `Cc1cccc(-c2nc(CN3CCc4c(ncn4C)C3)no2)c1`, the INHIBITION was 14.82%.

As for `COC(=O)CNC(=O)CSCc1nc(O)c2cc(C(C)C)sc2n1`, the INHIBITION was determined as 5.36%. Consider `O=C(c1cnc(-c2ccccn2)s1)N1CCCC(n2cccn2)C1` (stereo not given), for which the INHIBITION is listed as 51.94%. Turning to `Cc1cc(N2CCN(CCO)CC2)nc(-c2ccncc2)n1`, the INHIBITION came out at 1.22%. The result for `CCN(CC)CCN(CC(C)C)c1cc(C(F)(F)F)nc2ncnn12` reads -13.12%; that for `CN(C(=O)c1cccnc1)C1CCCN(CCc2ccccc2)C1` (stereo not given), 52.08%; that for `Cc1cnc(N2C(=O)CSC2c2ccc(N(C)C)cc2)s1` (stereo not given), -8.23%. The result for `CN(Cc1ccc(Cl)c(Cl)c1)C(=O)CNC(N)=O` reads 32.81%; that for `CCc1c(C)nc2cc(-c3nccn3C)nn2c1N1CCCC(CO)C1` (stereo not given), -40.66%; that for `CC(C)N1CCCC(Cc2nccnc2Cl)C1` (stereo not given), -47.18%. The result for `NC(=O)CN1CC2(CCC1=O)CCN(Cc1cc(F)ccc1Cl)CC2` reads 23.7%.

Regarding `O=C(CSc1ccc(F)cc1)NS(=O)(=O)c1ccc2c(c1)OCCO2`, the INHIBITION was determined as 13.91%. The same measure for `c1nc2n(n1)CC(NCc1nc(-c3ccsc3)no1)CC2` (stereo not given): -14.3%. The result for `COc1cccc(CC(=O)NC2CCCc3cn[nH]c32)c1` (stereo not given) reads -1.29%.
